Measured values from the supplement of paper PMC10042075.
Where a name gives a salt, the structure may show the parent alone.

These molecules were tested on LASCPC-01 (assay: cell viability relative to DMSO control (fraction); higher = less growth inhibition (more viable cells)). Details: 2 µM; 72 h.
In short: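 The table lists only serotonin-pathway compounds drawn from a 7315-compound library. Each was applied at 2 μM for 72 hours to LASCPC-01 human prostate cancer cells in 384-well plates, with three replicates. Viability was read by CellTiter-Glo luminescence as the treated-to-solvent signal ratio.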

Compound	cell viability
N[C@@H](Cc1c[nH]c2ccccc12)C(=O)O [L-Tryptophan]	0.904
CC(C)COc1ccc(CNC(=O)N(Cc2ccc(F)cc2)C2CCN(C)CC2)cc1 [Pimavanserin]	0.72
CCCCCNC(=N)N/N=C/c1c[nH]c2ccc(OC)cc12 [Tegaserod maleate]	0.531
CN(C)CC(c1ccc(O)cc1)C1(O)CCCCC1 (stereo unspecified) [Desvenlafaxine Succinate]	0.883
CNCC[C@@H](Oc1ccccc1C)c1ccccc1 [Atomoxetine HCl]	1.02
O=C1[C@H]2CCCC[C@H]2C(=O)N1CCCCN1CCN(c2nsc3ccccc23)CC1 [Perospirone]	0.997
O=C1c2cccc3c2[C@H](CCC3)CN1[C@@H]1CN2CCC1CC2 [Palonosetron hydrochloride]	0.935
Cc1ccc(Sc2ccccc2N2CCNCC2)c(C)c1	1.01
CN(C)CCC=C1c2ccccc2C=Cc2ccccc21 [Cyclobenzaprine hydrochloride]	0.947
COc1cc2c(cc1OC)[C@@H]1Cc3ccc(OC)c(OC)c3CN1CC2 [Rotundine]	1.05
CC(CN1c2ccccc2Sc2ccccc21)N(C)C (stereo unspecified) [Promethazine]	1.11
O=C(O[C@@H]1C[C@@H]2C[C@H]3C[C@H](C1)N2CC3=O)c1c[nH]c2ccccc12 [Dolasetron mesylate hydrate]	1.07
CCC(=O)c1c(O)cc(O)cc1O [Flopropione]	0.95
CN(C)[C@@H](CCOc1cccc2ccccc12)c1ccccc1 [Dapoxetine HCl]	1.03
CC(C)COc1ccc(CNC(=O)N(Cc2ccc(F)cc2)C2CCN(C)CC2)cc1 [Pimavanserin tartrate]	0.514
CNCCC(Oc1ccc(C(F)(F)F)cc1)c1ccccc1 (stereo unspecified) [Fluoxetine HCl]	1.02
